# Measurements: PubChem BioAssay (NCATS)
# Unmarked numbers belong to inactive results. Results filed as inconclusive are left out. A call without a number means that no potency is given here. Active and inactive are the calls of the source. Unless noted, calls come from the whole dose curve; as a rule, active = well fitted curve in the direction sought with a large enough effect; inconclusive = small, poorly fitted or top-dose-only effect, or another doubt; inactive = no such curve, though single readings can be large; an effect the other way counts as inactive or inconclusive.
# Legend:
# C33A = experiment: Primary qHTS to identify gynecologic anti-cancer compounds using libraries of approved drugs and bioactive compounds (AID 1345084); details: Gynecologic cancer cell panel viability, ATPlite luminescence, 48 h; series mostly up to 57.5 µM; note: nearly all actives have a fitted effect of over 55% in size
# Summary of the method: (§1)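 In this quantitative HTS, cell killing is estimated from loss of ATP-dependent luciferase light. Cells see five compound concentrations over a 48 h exposure.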
# CAOV3 = experiment: as above; details: Gynecologic cancer cell panel viability, ATPlite luminescence, 48 h; series mostly up to 57.5 µM
# Summary of the method: as §1
# CASKI = experiment: as above; details: Gynecologic cancer cell panel viability, ATPlite luminescence, 48 h; series mostly up to 57.5 µM
# Summary of the method: as §1
# Es-2 = experiment: as above; details: Gynecologic cancer cell panel viability, ATPlite luminescence, 48 h; series mostly up to 57.5 µM
# Summary of the method: as §1
# HeLa = experiment: as above; details: Gynecologic cancer cell panel viability, ATPlite luminescence, 48 h; series mostly up to 57.5 µM
# Summary of the method: as §1
# Hek293T = experiment: as above; details: Gynecologic cancer cell panel viability, ATPlite luminescence, 48 h, control line for the selectivity index; series mostly up to 57.5 µM
# Summary of the method: as §1
# JEG-3 = experiment: as above; details: Gynecologic cancer cell panel viability, ATPlite luminescence, 48 h; series mostly up to 57.5 µM
# Summary of the method: as §1
# OV90 = experiment: as above; details: Gynecologic cancer cell panel viability, ATPlite luminescence, 48 h; series mostly up to 57.5 µM
# Summary of the method: as §1
# PA-1 = experiment: as above; details: Gynecologic cancer cell panel viability, ATPlite luminescence, 48 h; series mostly up to 57.5 µM
# Summary of the method: as §1
# SKOV3 = experiment: as above; details: Gynecologic cancer cell panel viability, ATPlite luminescence, 48 h; series mostly up to 57.5 µM
# Summary of the method: as §1
# Tov-21-G = experiment: as above; details: Gynecologic cancer cell panel viability, ATPlite luminescence, 48 h; series mostly up to 57.5 µM
# Summary of the method: as §1
# Tov112D = experiment: as above; details: Gynecologic cancer cell panel viability, ATPlite luminescence, 48 h; series mostly up to 57.5 µM
# Summary of the method: as §1
# [1] = Drug repurposing screens with cells derived from glioblastoma tumor samples (AID 1345199); details: GBM patient neurospheres viability, ATP luminescence, 48 h; note: nearly all actives have a fitted effect of over 40% in size; note: potency is the fitted concentration of half-maximal effect
# Summary of the method: (§2)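 Four patient lines of CD133+ GBM neurospheres were screened at several concentrations; hits were retested in those lines plus three slower-growing GBM lines, using 48-hour treatment and ATP-based viability.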
# astro = experiment: as above; details: viability, ATP luminescence, 48 h; series mostly up to 45.9 µM
# Summary of the method: as §2
# [2] = molecular target: Nuclear receptor subfamily 1 group I member 2 (Rattus norvegicus) (UniProt Q9R1A7); experiment: qHTS assay for small molecule activators of the rat pregnane X receptor (rPXR) signaling pathway (AID 651751; call rule not given here); details: rPXR reporter cells, luciferase (One-Glo), 24 h
# Nuclear receptor subfamily 1 group I member 2 (Rattus norvegicus), sequence (Q9R1A7 whole entry, looked up): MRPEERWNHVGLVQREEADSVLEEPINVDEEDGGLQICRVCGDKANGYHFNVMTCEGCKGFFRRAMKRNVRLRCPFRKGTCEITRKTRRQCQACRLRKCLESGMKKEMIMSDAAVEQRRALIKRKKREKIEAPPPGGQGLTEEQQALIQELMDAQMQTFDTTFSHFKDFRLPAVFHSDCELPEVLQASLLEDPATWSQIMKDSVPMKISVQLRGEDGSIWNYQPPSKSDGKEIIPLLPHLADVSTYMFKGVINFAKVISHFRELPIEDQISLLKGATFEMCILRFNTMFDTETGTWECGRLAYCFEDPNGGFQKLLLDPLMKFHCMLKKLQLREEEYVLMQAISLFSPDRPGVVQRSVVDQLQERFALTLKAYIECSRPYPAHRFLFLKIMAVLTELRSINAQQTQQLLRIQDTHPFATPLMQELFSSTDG
# [3] = qHTS assay for small molecule activators of the human pregnane X receptor (PXR) signaling pathway (AID 720659; call rule not given here)
# [4] = at 45.9 µM (top of the series), tumour line B
# [5] = at 45.9 µM (top of the series), tumour line D
# [6] = at 46 µM (top of the series), tumour line A
structure (smiles),measurement,setting,value
[N-]=[N+]=CC(=O)OC[C@H](N)C(=O)O,Potency,C33A,inactive
same,outcome,CAOV3,inactive
same,outcome,CASKI,inactive
same,Potency,Es-2,inactive
same,Potency,HeLa,inactive
same,outcome,Hek293T,inactive
same,outcome,JEG-3,inactive
same,Potency,OV90,inactive
same,Potency,PA-1,inactive
same,outcome,SKOV3,inactive
same,Potency,Tov-21-G,inactive
same,Potency,Tov112D,inactive
same,"activity, negative = cell killing",[1]; [4],-23.8%
same,"activity, negative = cell killing",[1]; [5],-9.43%
same,"activity, negative = cell killing",[1]; [6],-24.5%
same,Potency,astro,inactive
same,max response,[2],-5.51%
same,outcome,[3],inactive
CC(C)NC(C)C,Potency,C33A,inactive
same,outcome,CAOV3,inactive
same,outcome,CASKI,inactive
same,Potency,Es-2,inactive
same,Potency,HeLa,inactive
same,outcome,Hek293T,inactive
same,outcome,JEG-3,inactive
same,Potency,OV90,inactive
same,Potency,PA-1,inactive
same,outcome,SKOV3,inactive
same,Potency,Tov-21-G,inactive
same,Potency,Tov112D,inactive
same,"activity, negative = cell killing",[1]; [4],6.4%
same,"activity, negative = cell killing",[1]; [5],4.87%
same,"activity, negative = cell killing",[1]; [6],1.87%
same,Potency,astro,inactive
same,max response,[2],7.26%
same,outcome,[3],inactive
CN1C(=O)COc2c(C(=O)NC3CN4CCC3CC4)cc(Cl)cc21 (configuration not stated),Potency,C33A,inactive
same,outcome,CAOV3,inactive
same,outcome,CASKI,inactive
same,Potency,Es-2,inactive
same,Potency,HeLa,inactive
same,outcome,Hek293T,inactive
same,outcome,JEG-3,inactive
same,Potency,OV90,inactive
same,Potency,PA-1,inactive
same,outcome,SKOV3,inactive
same,Potency,Tov-21-G,inactive
same,Potency,Tov112D,inactive
same,Potency,[1]; tumour line A,22.4 µM (active)
same,Potency,astro,inactive
CC(C)(C)NCC(O)c1ccccc1Cl (configuration not stated),Potency,C33A,inactive
same,outcome,CAOV3,inactive
same,outcome,CASKI,inactive
same,Potency,Es-2,inactive
same,Potency,HeLa,inactive
same,outcome,Hek293T,inactive
same,outcome,JEG-3,inactive
same,Potency,PA-1,inactive
same,outcome,SKOV3,inactive
same,Potency,Tov-21-G,inactive
same,Potency,Tov112D,inactive
same,"activity, negative = cell killing",[1]; [4],-9.73%
same,"activity, negative = cell killing",[1]; [5],-4.92%
same,Potency,astro,inactive
Clc1ccc(C(c2ccc(Cl)cc2)C(Cl)(Cl)Cl)cc1,Potency,C33A,inactive
same,outcome,CAOV3,inactive
same,outcome,CASKI,inactive
same,Potency,Es-2,inactive
same,Potency,HeLa,inactive
same,outcome,Hek293T,inactive
same,outcome,JEG-3,inactive
same,Potency,OV90,inactive
same,Potency,PA-1,inactive
same,outcome,SKOV3,inactive
same,Potency,Tov-21-G,inactive
same,Potency,Tov112D,inactive
same,Potency,[1]; tumour line A,11.2 µM (active)
same,Potency,astro,inactive
CC(C)(C)NCC(O)c1cc(Cl)c(N)c(C(F)(F)F)c1 (configuration not stated),Potency,C33A,inactive
same,outcome,CASKI,inactive
same,Potency,Es-2,inactive
same,Potency,HeLa,inactive
same,outcome,Hek293T,inactive
same,outcome,JEG-3,inactive
same,Potency,OV90,inactive
same,Potency,PA-1,inactive
same,outcome,SKOV3,inactive
same,Potency,Tov-21-G,inactive
same,Potency,Tov112D,inactive
same,"activity, negative = cell killing",[1]; [4],-7.42%
same,"activity, negative = cell killing",[1]; [5],-9.1%
same,Potency,astro,inactive
COP(=S)(OC)SCN1C(=O)c2ccccc2C1=O,Potency,C33A,inactive
same,outcome,CASKI,inactive
same,Potency,Es-2,inactive
same,Potency,HeLa,inactive
same,outcome,Hek293T,inactive
same,outcome,JEG-3,inactive
same,Potency,OV90,inactive
same,Potency,PA-1,inactive
same,outcome,SKOV3,inactive
same,Potency,Tov-21-G,inactive
same,Potency,Tov112D,inactive
same,"activity, negative = cell killing",[1]; [4],-19.8%
same,"activity, negative = cell killing",[1]; [5],-8.89%
same,Potency,astro,inactive
same,max response,[2],-5.41%
same,outcome,[3],inactive
CCCOC(=O)c1cncn1C(C)c1ccccc1 (configuration not stated),Potency,C33A,inactive
same,outcome,CASKI,inactive
same,Potency,Es-2,inactive
same,Potency,HeLa,inactive
same,outcome,Hek293T,inactive
same,outcome,JEG-3,inactive
same,Potency,OV90,inactive
same,Potency,PA-1,inactive
same,outcome,SKOV3,inactive
same,Potency,Tov-21-G,inactive
same,Potency,Tov112D,inactive
CNC(C)(C)Cc1ccccc1,Potency,C33A,inactive
same,outcome,CASKI,inactive
same,Potency,Es-2,inactive
same,Potency,HeLa,inactive
same,outcome,Hek293T,inactive
same,outcome,JEG-3,inactive
same,Potency,OV90,inactive
same,Potency,PA-1,inactive
same,outcome,SKOV3,inactive
same,Potency,Tov-21-G,inactive
same,Potency,Tov112D,inactive
same,"activity, negative = cell killing","[1]; at 21.2 µM (top of the series), tumour line B",-7.53%
same,"activity, negative = cell killing","[1]; at 21.2 µM (top of the series), tumour line D",-8.31%
same,"activity, negative = cell killing","[1]; at 21.3 µM (top of the series), tumour line A",-29.6%
same,Potency,astro,inactive
COC(=O)[C@@H](N)CCCN/C(N)=N/[N+](=O)[O-],Potency,C33A,inactive
same,outcome,CASKI,inactive
same,Potency,Es-2,inactive
same,Potency,HeLa,inactive
same,outcome,Hek293T,inactive
same,outcome,JEG-3,inactive
same,Potency,OV90,inactive
same,Potency,PA-1,inactive
same,outcome,SKOV3,inactive
same,Potency,Tov-21-G,inactive
same,Potency,Tov112D,inactive
same,"activity, negative = cell killing",[1]; [4],0.524%
same,"activity, negative = cell killing",[1]; [5],-1.49%
same,"activity, negative = cell killing",[1]; [6],-15.6%
COc1cc(OC)c(OC)cc1C=O,Potency,C33A,inactive
same,outcome,CASKI,inactive
same,Potency,Es-2,inactive
same,Potency,HeLa,inactive
same,outcome,Hek293T,inactive
same,outcome,JEG-3,inactive
same,Potency,OV90,inactive
same,Potency,PA-1,inactive
same,outcome,SKOV3,inactive
same,Potency,Tov-21-G,inactive
same,Potency,Tov112D,inactive
same,"activity, negative = cell killing","[1]; at 91.6 µM (top of the series), tumour line B",-6.05%
same,max response,[2],5.78%
same,outcome,[3],inactive
